Reference: PubChem BioAssay
Calls of active or inactive are those of the source. How the calls were made is not given here.

Each molecule was assayed against Pantothenate synthetase (Mycobacterium tuberculosis (strain ATCC 25618 / H37Rv)) (UniProt P9WIL5) (assay: Recombinant Mtb pantothenate synthetase (PanC) inhibitors, coupled enzyme, confirmatory (AID 375;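 further: 0% = full reaction with vehicle and 100% = no enzyme background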)). Conditions: coupled enzyme assay; at 10 µM, active compounds read high.
Sequence of Pantothenate synthetase (Mycobacterium tuberculosis (strain ATCC 25618 / H37Rv)) (P9WIL5 whole entry, looked up): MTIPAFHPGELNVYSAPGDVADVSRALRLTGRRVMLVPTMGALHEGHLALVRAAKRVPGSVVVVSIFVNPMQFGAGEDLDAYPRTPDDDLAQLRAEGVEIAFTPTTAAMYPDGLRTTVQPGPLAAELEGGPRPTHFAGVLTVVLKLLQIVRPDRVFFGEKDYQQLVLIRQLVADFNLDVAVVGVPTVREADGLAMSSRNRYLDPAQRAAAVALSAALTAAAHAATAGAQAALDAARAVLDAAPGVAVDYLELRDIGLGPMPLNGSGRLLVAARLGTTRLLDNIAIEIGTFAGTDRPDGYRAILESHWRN
COc1ccc(C(=O)N2CCN(S(=O)(=O)c3cc(Cl)ccc3OC)CC2)cc1 was tested, and the inhibition was 5% (inactive).
In the case of CCN1CCN(c2c(Cl)cccc2NC(=O)c2ccc3c(c2)OCCO3)CC1, the inhibition is reported as 0% (inactive).
In the case of COc1ccc(N(CC(=O)Nc2ccc3c(c2)OCO3)S(=O)(=O)c2c(C)nn(C)c2C)cc1, the inhibition is reported as 0% (inactive).
With Cc1nc2ccc(Br)cn2c1NC(C)(C)C the inhibition was 0% (inactive).
Cc1cc(NC(=O)CSc2ccc3nnc(-c4cccc(F)c4)n3n2)no1 was tested, and the inhibition was 0% (inactive).
With CCOCCCN(Cc1cc2cc(C)cc(C)c2[nH]c1=O)C(=O)N(CC)CC the inhibition was 0% (inactive).
For COc1ccc(NC(=O)CCc2ccccc2)cc1NC(=O)c1ccco1, the inhibition was 9% (inactive).
In the case of Cc1ccc(-c2ccc(=O)n(CCC(=O)NCc3ccccn3)n2)cc1, the inhibition is reported as 4% (inactive).
In the case of COCCNS(=O)(=O)c1cc(F)ccc1OC, the inhibition is reported as 0% (inactive).
With Cc1cccc(Cc2c(C)nc3nc(SCC(=O)NCc4ccco4)nn3c2C)c1 the inhibition was 2% (inactive).
In the case of CNC(=O)c1ccsc1NC(=O)c1ccccc1, the inhibition is reported as 4% (inactive).
Cc1oc2nc(SCCCC(=O)NCCCO)nc(N)c2c1C was tested, and the inhibition was 2% (inactive).
With COc1cccc(C2=NOC(C(=O)Nc3ccc(C(C)=O)cc3)C2)c1 (stereo not given) the inhibition was 0% (inactive).
In the case of c1ccc(-n2cnc3cc(NCc4ccccn4)ccc32)cc1, the inhibition is reported as 0% (inactive).
With COc1ccc(Cc2nnc3n2N=C(c2cc4ccccc4o2)CS3)cc1OC the inhibition was 0% (inactive).
Cc1ccc(N2CCN(C(=S)c3ccc(N(C)C)cc3)CC2)cc1 was tested, and the inhibition was 10% (inactive).
In the case of CC(=O)OCCNc1cc(N2CCN(C)CC2)c2noc3c2c1C(=O)c1ccccc1-3, the inhibition is reported as 0% (inactive).
Nc1cc(C(=O)O)ccc1Nc1ccc(F)c(F)c1 was tested, and the inhibition was 5% (inactive).
With CCC(c1nnnn1CCOC)N(Cc1ccc(C)cc1)Cc1cc2cc(OC)ccc2[nH]c1=O (stereo not given) the inhibition was 0% (inactive).
For CCN(Cc1nc2ccccc2c(=O)[nH]1)Cc1cc(=O)oc2cc(C)c(C)cc12, the inhibition was 0% (inactive).
With Cc1ccccc1OCCn1c(=O)oc2ccccc21 the inhibition was 2% (inactive).
With O=C(CNC(=O)c1cccs1)NCCN1CCN(c2ccccc2F)CC1 the inhibition was 0% (inactive).
For COC(=O)c1ccccc1NC(=O)Nc1cccs1, the inhibition was 7% (inactive).
With CCOC(=O)CSC1=C(C#N)C(c2ccc(C)cc2)C(C(=O)OC)C(=O)N1 (stereo not given) the inhibition was 0% (inactive).
In the case of CCc1nnc(NC(=O)c2cc3ccccc3oc2=O)s1, the inhibition is reported as 2% (inactive).
For O=C(Nc1sccc1C(=O)NCc1ccco1)c1cccnc1, the inhibition was 5% (inactive).
For CC(=O)N1CCN(c2ccc(N=Cc3c(O)n(Cc4ccccc4)c(=O)[nH]c3=O)cc2)CC1, the inhibition was 0% (inactive).
With Nc1nc(N2CCCCC2)nc(N(c2ccccc2)c2ccccc2)n1 the inhibition was 3% (inactive).
With Cc1c(NC(=O)c2coc(=O)c(Br)c2)c(=O)n(-c2ccccc2)n1C the inhibition was 7% (inactive).
CC(NCCc1ccc(O)cc1)C(O)c1ccc(O)cc1 (stereo not given) was tested, and the inhibition was 0% (inactive).
CC1(C)O[C@@H]2C[C@H]3[C@@H]4C[C@H](F)C5=CC(=O)C=C[C@]5(C)[C@@]4(F)[C@@H](O)C[C@]3(C)[C@]2(C(=O)CO)O1 was tested, and the inhibition was 1% (inactive).
In the case of CCC(c1c(C)n(C)n(-c2ccccc2)c1=O)c1c(C)n(C)n(-c2ccccc2)c1=O, the inhibition is reported as 1% (inactive).
For COc1cccc(OC)c1C(=O)Nc1ccccc1N1CCCC1, the inhibition was 2% (inactive).
In the case of Cc1cc(=O)oc2cc(Oc3ncccn3)ccc12, the inhibition is reported as 6% (inactive).
CSc1cccc(NC(=O)C2CCCN2S(=O)(=O)c2ccc3c(c2)CCC(=O)N3)c1 (stereo not given) was tested, and the inhibition was 0% (inactive).
CC(Sc1nc(-c2ccccc2)cc(C(F)(F)F)n1)C(=O)N1CCC(C(N)=O)CC1 (stereo not given) was tested, and the inhibition was 0% (inactive).
With O=C(c1ccco1)N1CCN(C(=O)c2sccc2-c2ccccc2)CC1 the inhibition was 0% (inactive).
For CCOC(=O)CSc1nc(N)c2c3c(sc2n1)CCCC3, the inhibition was 0% (inactive).
CC(C)(C#N)Nn1cnnc1 was tested, and the inhibition was 0% (inactive).
For O=C(NCc1cccs1)C1CC(=O)N(c2ccccc2)C1 (stereo not given), the inhibition was 0% (inactive).
